PubChem BioAssay (NCATS)
Results filed as inconclusive are left out. A call without a number means that no potency is given here. Activity calls are given as the source filed them. The call rests on the fitted dose curve; tested in HEK293 reporter line.

Test: qHTS for Inhibitors of the Functional Ribonucleoprotein Complex (vRNP) of Lymphocytic Choriomeningitis Arenaviruses (LCMV): Viability assay - alamar blue signal for LCMV Primary Screen (AID 1347085); further: nearly all actives have a fitted effect of over 80% in size
Details: alamar blue viability counter-screen, LCMV vRNP screen cells; series mostly up to 57.5 µM

Structure (SMILES)	Potency
COc1cc(/C=C/c2ccccc2)cc(OC)c1	inactive
CC/C=C\CCCCO	inactive
COc1ccc([C@@H]2CC(=O)c3c(O)cc(O[C@@H]4OC(CO[C@@H]5OC(C)[C@H](O)[C@@H](O)[C@H]5O)[C@@H](O)[C@H](O)[C@H]4O)cc3O2)cc1O (stereo not given in full)	inactive
CC12CCC(=O)C=C1CCC1C2CCC2(C)C(C(=O)CO)CC(O)C12 (stereo not given)	inactive
COc1ccc(C(=O)OC2CC3CCC(C2)[N+]3(C)[O-])cc1OC (stereo not given)	inactive
C/C=C1/C[C@@H](C)[C@@](C)(O)C(=O)OCC2=CCN3CC[C@@H](OC1=O)[C@@H]23	inactive
COc1ccc([C@@H]2CC(=O)c3c(O)cc(O[C@@H]4O[C@H](CO)[C@@H](O)[C@H](O)[C@H]4O[C@@H]4O[C@@H](C)[C@H](O)[C@@H](O)[C@H]4O)cc3O2)cc1	inactive
CO[C@H]1/C=C\O[C@@]2(C)Oc3c(C)c(O)c4c(O)c(c5c(nc6cc(C)ccn65)c4c3C2=O)NC(=O)C(C)=CC=C[C@H](C)[C@H](O)[C@@H](C)[C@@H](O)[C@@H](C)[C@H](OC(C)=O)[C@H]1C	inactive
C=C1C(=O)O[C@H]2C[C@]3(C)C([C@@H](OC(=O)/C(C)=C/C)[C@H]12)[C@](C)(O)CC[C@H]3O (stereo not given in full)	inactive
CN(CC=CC#CC(C)(C)C)Cc1cccc2ccccc12	inactive
CC(=O)OC1c2c(ccc3ccc(=O)oc23)OC(C)(C)C1OC(=O)CC(C)C (stereo not given)	inactive
C/C1=C\[C@@H](O)C(C(C)C)C(OC(=O)c2ccc(O)cc2)C/C(C)=C/CC1 (stereo not given in full)	inactive
COc1ccc2c(c1)OC[C@H]1c3cc4c(cc3O[C@@H]21)OCO4	inactive
CC1C(=O)OC2CCN3CC=C(COC(=O)C(C)(O)C1(C)O)C23 (stereo not given)	inactive
CCOC(=O)c1cc(=O)[nH]c2ccccc12	inactive
CC1(C)C[C@H]2C3=CCC4[C@@]5(C)CC[C@H](O)C(C)(C)C5CC[C@@]4(C)[C@]3(C)[C@@H](O)[C@@H](O)[C@@]2(CO)[C@@H](O)[C@@H]1O (stereo not given in full)	inactive
C[C@]12C=CC(=O)C=C1CC[C@@H]1[C@@H]2[C@@H](O)C[C@@]2(C)[C@@H]1CC[C@]2(O)C(=O)CO	inactive
COc1cc2c(cc1OC)-c1cc3ccc4c(c3c[n+]1CC2)OCO4	inactive
N[C@H](C(=O)O)c1ccc(O)c(C(=O)O)c1	inactive
CC[C@H](C)C(=O)N[C@H]1CCCN1C(=O)/C=C/c1ccccc1	inactive

Structure (SMILES)	Potency
CCCCCCCCCCOC(C)=O	inactive
C=C1C(=O)OC2C=C(C)CCC=C(C)CCC12 (stereo not given)	inactive
CC(=O)O[C@H]1C[C@@]2(O)[C@@H](OC(=O)c3ccccc3)C3[C@@](C)([C@@H](O)C[C@H]4OC[C@@]34OC(C)=O)[C@@H](O)[C@H](OC(C)=O)C(=C1C)C2(C)C (stereo not given in full)	inactive
CC(C)C(=O)OCCc1ccccc1	inactive
Cc1ccc(C(C)(C)O)cc1	inactive
O=C(/C=C/c1ccccc1)NCCc1cnc[nH]1	inactive
C=CCCC[C@@H]1OC(=O)CNC(=O)C([C@@H](C)CC)NC(=O)[C@@H]2CCCN2C(=O)C([C@@H](C)CC)OC(=O)[C@H](Cc2ccccc2)N(C)C(=O)[C@H](C(C)C)NC(=O)C1(C)C (stereo not given in full)	inactive
NC(=O)Nc1ccc(Cl)c(Cl)c1	inactive
COc1cc2oc(=O)c3c4c(cc5ccc(c1CCN(C)C)c2c53)OCO4	inactive
C=C(C)C(O)CC/C(C)=C/Cc1c(O)ccc(C(=O)/C=C/c2ccc(O)cc2)c1O (stereo not given)	inactive
COCCOCCOCCOCCOC	inactive
N[C@@H](CCCCNC(=O)CCCC[C@@H]1SC[C@H]2NC(=O)N[C@H]12)C(=O)O	inactive
c1ccc2c3c([nH]c2c1)C1(CCCCC1)NCC3	inactive
CC(=O)[C@@]1(O)CCC2C3CC[C@H]4C[C@@H](O)CC[C@]4(C)C3CC[C@@]21C (stereo not given in full)	inactive
CC(C)N(CCCNC(=O)Nc1ccc(C(C)(C)C)cc1)C[C@H]1O[C@@H](n2cc(Br)c3c(N)ncnc32)[C@H](O)[C@H]1O	inactive
CN1CC(=O)N2C(Cc3c([nH]c4ccccc34)[C@H]2c2ccc3c(c2)OCO3)C1=O (stereo not given in full)	inactive
C/C=C1\NC(=O)[C@H](C)NC(=O)[C@@H](NC(=O)[C@H](Cc2ccc(O)cc2)NC(=O)[C@@H](NC(=O)/C(C)=C/C)C(C)C)[C@@H](C)OC(=O)[C@H](CC(C)C)NC(=O)[C@@H](CCC(=O)O)NC1=O	inactive
COc1ccc(-c2coc3cc(O[C@@H]4O[C@H](CO)[C@@H](O)[C@H](O)[C@H]4O)c(OC)cc3c2=O)cc1	inactive
C#CCCC[C@@H]1OC(=O)CNC(=O)C([C@@H](C)CC)NC(=O)[C@@H]2CCCN2C(=O)C([C@@H](C)CC)OC(=O)[C@H](Cc2ccccc2)N(C)C(=O)[C@H](C(C)C)NC(=O)C1(C)C (stereo not given in full)	inactive
Cc1cc(=O)c2c(O)c(O)ccc2o1	inactive
